Out of some 60,000 compounds screened, about 370 (0.62%) were called active. The full list was thinned out, with actives kept by preference. A number with no mark means an inactive call. No stated cut-off is given here; in the data, active means inhibition above about 17%; inactive means the rest.
target: Mitogen-activated protein kinase 10 (Homo sapiens) (UniProt P53779); assay: JNK3 kinase activity inhibitors, primary screen, biochemical, human, purified enzyme (AID 746); conditions: HTS, at 8 µM, stronger effect = higher value;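 further: 0% = DMSO and 100% = reference inhibitor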
Sequence (P53779 whole entry, looked up): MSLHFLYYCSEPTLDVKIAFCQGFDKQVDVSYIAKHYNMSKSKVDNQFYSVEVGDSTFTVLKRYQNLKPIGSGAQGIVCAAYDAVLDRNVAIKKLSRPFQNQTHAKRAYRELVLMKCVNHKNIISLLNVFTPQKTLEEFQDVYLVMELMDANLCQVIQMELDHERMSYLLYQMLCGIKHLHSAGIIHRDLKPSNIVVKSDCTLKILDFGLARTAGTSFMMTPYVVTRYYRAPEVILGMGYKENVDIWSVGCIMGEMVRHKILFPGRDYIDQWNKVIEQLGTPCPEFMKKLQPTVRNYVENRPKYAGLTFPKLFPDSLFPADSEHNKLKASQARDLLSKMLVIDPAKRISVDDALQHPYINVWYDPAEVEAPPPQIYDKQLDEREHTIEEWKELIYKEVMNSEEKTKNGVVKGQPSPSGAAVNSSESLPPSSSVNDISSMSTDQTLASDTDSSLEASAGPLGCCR

Point of comparison: `CC(=O)Oc1ccc(C)cc1N1C(=O)c2ccc(C(=O)O)cc2C1=O`, inhibition 0.63%. Against it:
- CCCCc1nc2ccccc2c(=O)n1NC(=O)c1c(O)c2cccc3c2n(c1=O)CC3 — lower, -6.2%
- CCCC(=O)NC(C)C(c1cccs1)N1CCN(c2ccccc2)CC1 (stereo unspecified) — lower, 0.41%
- O=C(NCC12CC3CC(C1)CC(CNC(=O)N1CCCC1)(C3)C2)N1CCCC1 — higher, 2.23%
- CCOC(=O)CC1C(=O)NCCN1C(=O)COc1ccc(Br)cc1C (stereo unspecified) — higher, 1.6%
- N#Cc1c(/N=C/N2CCCC2)oc(-c2ccccc2)c1-c1ccccc1 — lower, -3.67%
- CC(C)n1c(SCC(=O)Nc2ccccc2N2CCCCC2)nc2c1c(=O)n(C)c(=O)n2C — lower, 0%
- Nc1nnc(C2CCCC2)s1 — lower, -0.19%
- O/N=C(\c1ccc2c(c1)OCCO2)C1CCCCC1 — lower, -1.18%
- COc1cc(Br)cc(/C=N/c2ncn[nH]2)c1O — lower, -2.89%
- Clc1ccc(Cc2nnc(-c3cccs3)o2)cc1 — higher, 2.19%
- CCCc1[nH]nc2c1C(c1ccc(OC(=O)c3ccco3)cc1)C(C#N)=C(N)O2 (stereo unspecified) — higher, 6.15%
- CC(=O)NC(C)(C)C1CC=C(C)/C(=N\O)C1 (stereo unspecified) — higher, 0.98%
- CCN(CC)S(=O)(=O)c1ccc2nc(CSc3nnnn3-c3ccc(O)cc3)[nH]c2c1 — higher, 8.62%
- CCN(CC)S(=O)(=O)c1cccc(C(=O)NCC(=O)OCC(=O)NCc2ccccc2)c1 — lower, -1.17%
- Cc1c(CN2CCC(C)CC2)c(=O)n(-c2ccccc2)n1C — lower, 0.5%
- O=P(O)(CP(=O)(c1ccccc1)c1ccccc1)c1ccccc1 — lower, -5.23%
- Cc1nc2c(-c3ccc(F)cc3)c(C)nn2c(C)c1CCC(=O)N1CCN(c2ccccn2)CC1 — higher, 1.08%
- Cc1c(C(=O)NCC2CCCO2)sc2nc(-c3ccccc3)cn12 (stereo unspecified) — lower, -3.26%
- CCSC1(SCC)N=C(N)C2(C#N)C(c3ccccc3)NC(C)=CC12C#N (stereo unspecified) — lower, 0.03%
- CCOC(=O)c1ccccc1NC(=O)CC1Nc2ccccc2NC1=O (stereo unspecified) — lower, -0.55%
- CCOC(=O)C1CCN(C(=O)COc2cc(C)c(Br)c(C)c2)CC1 — higher, 6.51%
- COc1cccc(-c2nc3n(n2)C(c2ccccc2Cl)C(C(N)=O)=C(C)N3)c1 (stereo unspecified) — higher, 1.25%
- COc1ccc(NC(=O)c2c(SC)nsc2SC)cc1 — lower, -3.4%
- COc1ccc(C(=O)CSc2nccc(=O)[nH]2)cc1 — lower, -1.11%

In the case of `CCN(CC)S(=O)(=O)c1ccc2nc(COC(=O)c3n[nH]c4ccccc34)[nH]c2c1`, the inhibition is reported as 95.8% (active).

Source: PubChem BioAssay AID746 (The Scripps Research Institute Molecular Screening Center, 2007)
